# Where “and” joins values, the source holds several entries; their conditions need not be identical. Equal entries are not always repeated. ± gives the standard deviation of the averaged measurements. Whole data set: some 3,800 compounds, median “cell shape (eccentricity) Z-score vs DMSO control” near 1.1, cut for the lowest 2% near -4.7. The sample holds the lowest values, similar compounds and a random draw of the others, so the mix is not that of the screen.
# Test system: human monocyte-derived macrophages (M0)
# Experiment: cell shape (eccentricity) Z-score vs DMSO control; higher = more elongated, M2-like morphology
# Conditions: 20 µM; 24 h; macrophage state: M0 (M-CSF)
row,SMILES,cell shape (Z-score)
1,O=C1c2cccc(O)c2C(=O)c2c(O)cccc21,3.05
2,COc1ccc(S(=O)(=O)N(C(C)=O)c2ccccc2/C=C/c2cc[n+]([O-])cc2)cc1,-4.1
3,CC(=O)OCC(=O)[C@@]1(O)CCC2C3CCC4=CC(=O)CC[C@]4(C)C3C(=O)C[C@@]21C (some centres not stated),-0.245
4,C=C1C(=O)O[C@@H]2[C@H]3C(CO)=CC(=O)C3=C(C)C[C@H](OC(=O)Cc3ccc(O)cc3)[C@@H]12,-6.23
5,Cc1c(OCC(F)(F)F)ccnc1CS(=O)c1nc2ccccc2[nH]1 (configuration not stated),3.11
6,COc1cc(C(=O)N2CCC(N3CCN(C)CC3)CC2)ccc1Nc1ncc2c(n1)N(C)c1ccccc1C(=O)N2C,8.88
7,COC(CCc1ccc(O)c(O)c1)CC(=O)CCc1ccc(O)c(O)c1 (configuration not stated),1.18
8,O=C(Cc1ccc(O)cc1)OC1[C@@H](O)[C@@H](O)C(OC(=O)Cc2ccc(O)cc2)[C@H](O)[C@@H]1O (some centres not stated),2.31
9,O=C(Nc1ccccc1)c1cc([N+](=O)[O-])ccc1Cl,-1.03
10,Cc1ccc(O)c(N=Nc2ccccc2)n1,-7.89
11,N=C(NCCCCCCNC(=N)NC(=N)Nc1ccc(Cl)cc1)NC(=N)Nc1ccc(Cl)cc1,-6.88
12,COc1ccc(C(=C2C(=O)Nc3ccccc32)c2ccc(OC)cc2)cc1,1.61
13,c1ccc2nc(C3=NCCN3)ccc2c1,0.187
14,CC(C)(C)CC(C)(C)c1ccc(O)c(-n2nc3ccccc3n2)c1,-0.381
15,N#CC(=C(N)Sc1ccc(N)cc1)c1ccccc1C(F)(F)F,4.79
16,C/C=C/C=C/C(=O)c1cc(C)c(O)c(C)c1O,1.03
17,Cc1c(Cl)cccc1Nc1ccccc1C(=O)O,1.66
18,CCOC(=O)C1C(=O)C(=O)Nc2ccccc21 (configuration not stated),2.09
19,Cc1cc2cc3c(C)cc(=O)oc3c(C)c2o1,-4.76
20,Cc1cc(C(C)(C)CC(C)(C)C)ccc1OCCOCC[N+](C)(C)Cc1ccccc1,-4.7
21,CC(C)(C)CC(C)(C)c1ccc(OCCOCC[N+](C)(C)Cc2ccccc2)cc1,-0.216
22,C=C1CC[C@@H]2[C@](C)(CO)[C@H](O)CC[C@@]2(C)[C@@H]1CC(O)C1=CCOC1=O (some centres not stated),-2.2 ± 3.4
23,C=C1CC(O)C2C(=C)C(=O)OC2C2C(=C)C(OC3OC(CO)C(O)C(OC(=O)/C=C/c4ccc(O)c(O)c4)C3O)CC12 (configuration not stated),-1.95
24,O=Cc1ccccc1O[C@@H]1O[C@H](CO)[C@H](O)[C@@H](O)[C@H]1O,-0.838
25,COc1cc(O[C@@H]2O[C@H](CO[C@H]3OC[C@](O)(CO)[C@H]3O)[C@@H](O)[C@H](O)[C@H]2O)cc(OC)c1OC,1.07

row,SMILES,cell shape (Z-score)
1,c1ccc2cc(C3=NCCN3)ncc2c1,-4.69
2,Nc1ncnc2c1c(-c1cccc(OCc3ccccc3)c1)cn2[C@H]1C[C@H](CN2CCCC2)C1,6.27
3,Oc1ccc(-c2nc(-c3ccc(F)cc3)c(-c3ccncc3)[nH]2)cc1,-5.27
4,CCCn1c(=O)c(C)cn2nc(N)nc12,3.53
5,CC(=O)OCC(=O)[C@@]1(O)CCC2C3C[C@H](C)C4=CC(=O)C=CC4(C)C3[C@@H](O)CC21C (some centres not stated),-2.52
6,CC(=O)N[C@H]1[C@H](O[C@H]2CC[C@@]3(C)C(CC[C@]4(C)C3CC=C3[C@@H]5CC(C)(C)CC[C@]5(C(=O)OC5OCC(O)C(O)C5O)C(O)C[C@]34C)C2(C)C)O[C@H](COC2OCC(O)C(OC3OCC(O)C(O)C3O)C2O)[C@@H](O[C@@H]2O[C@@H](C)[C@H](O)[C@@H](O)[C@H]2O[C@@H]2O[C@@H](C)[C@H](O)[C@@H](O)[C@H]2O)[C@@H]1O (some centres not stated),-2.27 ± 4.4
7,CC1(C)C(=O)C=C[C@@]2(C)C1CC(=O)[C@]1(C)C2CC[C@@]2(C)[C@H](c3ccoc3)OC(=O)[C@H]3O[C@]321 (some centres not stated),-1.42
8,COC1=C(N)C(=O)c2nc(-c3nc(C(=O)O)c(C)c(-c4ccc(OC)c(OC)c4O)c3N)ccc2C1=O,0.0737
9,Cc1cc(N2CCCCC2)nc2ccccc12,0.281
10,CCN1CCN(c2cc3c(cc2F)c(=O)c(C(=O)O)cn3C2CC2)CC1,-0.0252
11,CC(=O)OC1C(=O)C2(C)C(O)CC3OCC3(OC(C)=O)C2C(OC(=O)c2ccccc2)C2(O)CC(OC(=O)C(O)C(NC(=O)c3ccccc3)c3ccccc3)C(C)=C1C2(C)C (configuration not stated),-3.69
12,O=C(CCCN1CCC(O)(c2cccc(C(F)(F)F)c2)CC1)c1ccc(F)cc1,-0.261
13,CON=C(C(=O)NC1C(=O)N2C(C(=O)O)=C(CSc3nc(=O)c(=O)[nH]n3C)CSC12)c1csc(N)n1 (configuration not stated),-0.265
14,CC(C)Cn1cnc2c(N)nc3ccccc3c21,3.03
15,Cc1[nH]c2ccccc2c1CCNCc1ccc(/C=C/C(=O)NO)cc1,4.88 and 5.32
16,CC1OC(O[C@H]2[C@@H](O)C[C@@]3(C)C(CC[C@]4(C)C3CC=C3[C@@H]5CC(C)(C)CC[C@]5(C(=O)OC5OC(C)C(OC6OCC(OC7OCC(O)C(OC8OCC(O)C(O)C8O)C7O)C(O)C6O)C(O)C5O)CC[C@]34C)[C@]2(C)CO)C(O)C(OC2OC(CO)C(O)C(O)C2O)C1O (some centres not stated),0.13
17,Cc1cc(C)c(CNC(=O)c2cc(-c3ccc(N4CCNCC4)nc3)cc3c2cnn3C(C)C)c(=O)[nH]1,3.48
18,COC1=CC(=O)CC(C)C12Oc1cc(OC)cc(O)c1C2=O (configuration not stated),1.27
19,Cc1cccc(-c2[nH]c(C(C)(C)C)nc2-c2ccc3nccnc3c2)n1,4.84
20,Cc1ccc(/C(=C\CN2CCCC2)c2ccccn2)cc1,1.6
21,C[C@H](CCC(=O)NCC(=O)O)[C@H]1CCC2C3C(C[C@H](O)[C@@]21C)[C@@]1(C)CC[C@@H](O)CC1C[C@H]3O (some centres not stated),1.5
22,O=C(Nc1nc2ccc(NC(=O)C34C[C@H]5C[C@@H](C3)C[C@@H](C4)C5)cc2s1)c1ccccc1,-4.79
23,CCC[C@H](NC(=O)/C(C#N)=C/c1cccc(Br)n1)c1ccccc1,-4.73
24,CC[N+](CC)(CC(=O)Nc1c(C)cccc1C)Cc1ccccc1,1.74
25,Nc1cc(-c2ccncc2)c[nH]c1=O,0.0533

row,SMILES,cell shape (Z-score)
1,CC(C)C12CC1C(C)(O[C@@H]1O[C@H](CO)[C@@H](O)[C@H](O)[C@H]1O)CC2=O (some centres not stated),1.52
2,CC(=O)OCC(=O)[C@H]1CCC2C3CC=C4C[C@@H](O)CC[C@]4(C)C3CC[C@@]21C (some centres not stated),3.17
3,COc1ccc(/C=C/C(=O)c2ccc(O)cc2O)cc1,-5.34
4,COc1cc(C)c2c(=O)cc(-c3ccccc3)oc2c1,1.41
5,COc1cc2c(c(OC)c1OC)CCc1cc(O)c(O)cc1-2,-0.208
6,CC(=O)Oc1cc2c(c(C)c1OC(C)=O)CC=C1[C@@]2(C)CC[C@@]2(C)C3C[C@](C)(C(=O)O)CC[C@]3(C)CC[C@]12C (some centres not stated),-13.8
7,OC(CN1CCNCC1)Cn1c2ccc(Br)cc2c2cc(Br)ccc21 (configuration not stated),-4.09
8,CCn1cc(C(=O)O)c(=O)c2cc(F)c(N3CCNCC3)nc21,-1.1
9,CC(=O)OCC(Cc1ccccc1)NC(=O)C(Cc1ccccc1)NC(=O)c1ccccc1 (configuration not stated),0.368
10,CC(Cc1ccc(O)c(O)c1)(NN)C(=O)O (configuration not stated),-0.173
11,COc1ccc2nc(NC(=O)Nc3ccccc3)sc2c1,2.21
12,Nc1ccc(-c2nc3ccc(-c4nc5ccc(N)cc5[nH]4)cc3[nH]2)cc1,-0.879
13,CC#CCOC(=O)c1c(C)nc2sc3c(c2c1N)CCC(O)C3 (configuration not stated),-0.105
14,CC1CC(=O)C2C(O)(C1)CC(O)C13OC21C(=O)c1cccc(O)c1C3O (configuration not stated),3.39 ± 2.6
15,COc1ccc2c(C)cc(=O)oc2c1,4.64
16,C#CC1(OCC(O)CN2CCN(c3ccccc3OC)CC2)CCCCC1 (configuration not stated),-0.311
17,CNc1cc(NS(=O)(=O)c2ccc(N)cc2)nc(NC)n1,3.31
18,CC1(C)CC[C@@]2(C(=O)O[C@@H]3O[C@H](CO)[C@@H](O)[C@H](O)[C@H]3O)C(C1)C1=CCC3[C@@]4(C)CC[C@@H](O[C@@H]5O[C@H](C(=O)O)[C@@H](O[C@@H]6OC[C@@H](O)[C@H](O)[C@H]6O)[C@H](O)[C@H]5O)C(C)(C)C4CC[C@@]3(C)[C@]1(C)C[C@H]2O (some centres not stated),1.81
19,COc1c(-c2coc3cc4c(cc3c2=O)CC(O)C(C)(C)O4)ccc2c1C=CC(C)(C)O2 (configuration not stated),-0.764
20,C[C@@H]1O[C@@H](O[C@H]2[C@H](OC(=O)[C@]34CCC(C)(C)C[C@H]3C3=CCC5[C@@]6(C)C[C@H](O)[C@H](O[C@@H]7O[C@H](C(=O)O)[C@@H](O)[C@H](O)[C@H]7O)[C@@](C)(CO)C6[C@H](O)C[C@@]5(C)[C@]3(C)C[C@H]4O)O[C@@H](CO)[C@@H]2O)[C@H](O)[C@H](O)[C@H]1O[C@@H]1OC[C@@H](O)[C@H](O[C@H]2OC[C@](O)(CO)[C@H]2O)[C@H]1O (some centres not stated),-10.1
21,COc1ccc(NC(=O)c2ccc(-c3ccc(-c4noc(C)n4)cc3C)cc2)cc1N1CCN(C)CC1,-0.626
22,CC1(C)CCC(C)(C)c2cc([C@@H](O)C(=O)Nc3ccc(C(=O)O)cc3F)ccc21,5.37
23,COc1ccc2c(c1OC)OC[C@@H](c1ccc(OC)c(OC)c1OC)C2,2.19
24,CC(=O)O[C@H]1C(=O)[C@@]2(C)C([C@H](OC(=O)c3ccccc3)[C@]3(O)C[C@H](OC(=O)[C@H](O)[C@@H](NC(=O)c4ccccc4)c4ccccc4)C(C)=C1C3(C)C)[C@]1(OC(C)=O)CO[C@@H]1C[C@@H]2O (some centres not stated),-4.41 and -4.29 and -4.69
25,CCNC(=O)[C@@H]1CCCN1C(=O)[C@H](CCCNC(=N)N)NC(=O)[C@H](CC(C)C)NC(=O)[C@@H](COC(C)(C)C)NC(=O)[C@H](Cc1ccc(O)cc1)NC(=O)[C@H](CO)NC(=O)[C@H](Cc1c[nH]c2ccccc12)NC(=O)[C@H](Cc1cnc[nH]1)NC(=O)C1CCC(=O)N1 (some centres not stated),-0.749

row,SMILES,cell shape (Z-score)
1,O=C1c2ccc(Nc3ccc(F)cc3F)cc2CCc2ccc(OC[C@H](O)CO)cc21,-6.5
2,C/C=C/C#CC#C[C@@H](O[C@@H]1O[C@H](CO)[C@@H](O)[C@H](O)[C@H]1O)[C@H](O)/C=C/CCCO,-5.71
3,Cc1oc(=O)oc1CN1CCN(c2cc3c(cc2F)c(=O)c(C(=O)O)c2n3C(C)S2)CC1 (configuration not stated),-5.14
4,Nc1ccccc1NC(=O)c1ccc(CNc2nccc(-c3cccnc3)n2)cc1,-11.8
5,OCC(O)CN1CCN(c2ccccc2)CC1 (configuration not stated),2.29
6,COc1ccc(C(=O)/C=C/c2ccccc2)cc1,3.14
7,CC(=O)O[C@@H]1CC2C(C)(C)C(=O)C=C[C@]2(C)C2CC[C@@]3(C)[C@H](c4ccoc4)OC(=O)[C@H]4O[C@]43[C@@]21C (some centres not stated),-4.89
8,C=C1C(=O)O[C@@H]2[C@H]3C(=C)[C@@H](O[C@@H]4O[C@H](CO)[C@@H](O)[C@H](O)[C@H]4O)C[C@H]3C(=C)C[C@@H](O)[C@@H]12,2.36
9,CCCSc1ccc2[nH]c(NC(=O)OC)nc2c1,-3.67
10,Cc1ccccc1NC(=N)Nc1ccccc1C,2.28
11,O=C(O)c1cc2cc(OCc3ccccc3)ccc2[nH]1,1.63
12,COC(=O)C1=C(C)NC(C)=C(C(=O)OCCCN2CCC(c3ccccc3)(c3ccccc3)CC2)[C@H]1c1cccc([N+](=O)[O-])c1,1.82
13,C[C@@](Cc1ccc(O)c(O)c1)(NN)C(=O)O,1.55
14,NC(=O)c1ccc(-c2nc(-c3ccc4c(c3)OCCO4)c(-c3ccccn3)[nH]2)cc1,4.12
15,C=C(NC(=O)C(=C)NC(=O)c1csc(C2=N[C@H]3c4csc(n4)[C@H]4NC(=O)c5csc(n5)[C@H]([C@@](C)(O)[C@@H](C)O)NC(=O)[C@H]5CSC(=N5)C(=CC)NC(=O)[C@H]([C@@H](C)O)NC(=O)c5csc(n5)[C@]3(CC2)NC(=O)[C@H](C)NC(=O)C(=C)NC(=O)[C@H](C)NC(=O)[C@H](C(C)CC)N[C@@H]2C=Cc3c([C@H](C)O)cc(nc3[C@H]2O)C(=O)O[C@@H]4C)n1)C(N)=O (some centres not stated),-6.13
16,CC(O)CCCc1cc(O)cc(O[C@@H]2O[C@H](CO)[C@@H](O)[C@H](O)[C@H]2O)c1 (some centres not stated),0.302
17,OC1(c2ccc(Cl)c(C(F)(F)F)c2)CCN(CCCC(c2ccc(F)cc2)c2ccc(F)cc2)CC1,-6.96
18,CCOC(=O)N[C@@H]1CC[C@@H]2[C@@H](C1)C[C@H]1C(=O)O[C@H](C)[C@H]1[C@H]2/C=C/c1ccc(-c2cccc(F)c2)cn1,5.12
19,COc1cc(O)c(C(=O)c2c(O)cc(C)cc2O)c(C(=O)O)c1,1.14 ± 0.29
20,CCCCCCCCCCCCCCCCCCc1ccc(C(=O)C=CC(=O)O)cc1,0.47
21,COc1cc(C(C)/C=C(/C)CC(=O)O)oc(=O)c1C (configuration not stated),0.462 ± 0.48
22,CC(CN(C)C)CN1c2ccccc2Sc2ccccc21 (configuration not stated),-1.29

# From the supplement of paper PMC7858590
